# Potency and affinity values are given separately. Active and inactive are the calls of the source.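 The calls were made as follows: active = cell killing with a fitted half-effect concentration at or below twice the top valid dose; inconclusive = flat curve with 30 to 70 percent drop, or poor fit; inactive = the rest.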
# Test: viability loss in HEK293T kidney cells – cell-based, ATP luminescence, cherry-pick, set 6, cytotoxicity control, dose response (AID 1053126)
# Conditions: CellTiter-Glo ATP luminescence, 72 h; series mostly up to 26 µM
row,SMILES,outcome
1,O=C(c1cccc(Cl)c1)N1CCC(=O)N(C(COCc2ccccc2)Cc2ccccc2)CC1 (stereo not drawn),inactive
2,CC1CCCCN1Cc1c(O)ccc2c(=O)c(-c3nc4ccccc4s3)coc12 (stereo not drawn),inactive
3,CC1(C)CC(=O)C2=C(C1)OC(N)=C(C#N)[C@@H]2c1ccccc1[N+](=O)[O-],inactive
4,COc1ccc(C(=O)Oc2cc(N)n(S(=O)(=O)c3ccccc3)n2)cc1,inactive
5,O=C(CCCN1C(=O)CSc2ncccc21)N1CCN(Cc2ccccc2)CC1,inactive
6,COc1ccc(NC(=O)C2CCC(CNS(=O)(=O)c3cccs3)CC2)cc1 (stereo not drawn),inactive
7,COc1ccccc1NS(=O)(=O)c1cc(NC(=O)CCNC(C)=O)ccc1C,inactive
8,CCOC(=O)c1oc2c(CN3CCN(CCO)CC3)c(O)c(CC)cc2c(=O)c1-c1nc2ccccc2s1,inactive
9,CCOC(=O)c1cc(-c2ccccc2)sc1NC(=O)CSc1nnc(N)s1,inactive
10,COc1ccc(C2C3=C(CC(C)(C)CC3=O)N(C)C3=C2C(=O)CC(C)(C)C3)cc1,inactive
11,COc1ccc(S(=O)(=O)N2CCCC2CNC(=O)C(=O)NC2CCCC2)cc1 (stereo not drawn),inactive
12,Cc1nc2ccccc2c2oc(C(=O)NCCCN3CCC(C)CC3)cc12,inactive
13,CSc1ccc(Cn2c(C)c(C(=O)NCc3cccc(Cl)c3)sc2=O)cc1,inactive
14,O=C(O)c1ccc(N2N=C(c3ccccc3)CC2c2ccccc2)cc1 (stereo not drawn),inactive
15,COc1cccc2c(=O)c3c(cnn3C)n(C)c12,inactive
16,CCC(=O)N1C(C(=O)NCc2ccc(OC)cc2)CSC1c1ccc(OC)cc1 (stereo not drawn),inactive
17,Cc1c(O)ccc2cc(S(=O)(=O)c3ccccc3)c(=O)oc12,inactive
18,CCOc1ccc(C(=O)c2cc3ccc(O)cc3oc2=O)cc1,inactive
19,CCNc1nc2nc3ccc(C)cn3c(=O)c2cc1C(=O)NCC1CCCO1 (stereo not drawn),inactive

row,SMILES,outcome
1,CCOC(=O)C(NC(=O)c1ccccc1)(OCC1(CC)COC1)C(F)(F)F (stereo not drawn),inactive
2,CCCCN(CCCC)CC(O)Cn1c2ccccc2c(=O)c2ccccc21 (stereo not drawn),inactive
3,CC(C)CCN1C(=O)c2cccc3c(N)ccc(c23)C1=O,inactive
4,CCn1c2ccccc2c(=O)c2ccccc21,inactive
5,CCc1nc(SCC(=O)c2ccccc2)c2ccccc2n1,inactive
6,O=c1c2ccccc2n(CC(O)CN2CCCCC2)c2ccccc12 (stereo not drawn),inactive
7,C[C@H](NC(=O)c1nc[nH]c1C(=O)N[C@@H](Cc1ccccc1)C(=O)OC(C)(C)C)C(=O)OCc1ccccc1,inactive
8,COc1ccc(C2C(C#N)=C(N)Oc3cc(O)ccc32)cc1Cl (stereo not drawn),inactive
9,COC(=O)C1=CN(Cc2ccc(OC)c(OC)c2)C=C(C(=O)OC)C1c1cccc(F)c1,inactive
10,COc1ccc(CCNC(=O)c2cc(S(=O)(=O)N3CCCCC3)c[nH]2)cc1OC,inactive
11,CN1CCc2c(sc(NC(=O)Cc3ccccc3)c2C#N)C1,inactive
12,COc1cc(C(=O)NCCCNc2nc3c(C)cc(C)cc3cc2C#N)cc(OC)c1OC,inactive
13,COCCNC(=O)c1cc2c(=O)n3cccc(C)c3nc2n(Cc2ccncc2)c1=N,inactive
14,Cc1cc(-n2c(=O)c(C#N)cc3c(=O)n4ccccc4nc32)no1,inactive
15,COc1cccc(N2CCN(C(=O)C3CCCN(S(=O)(=O)c4cnc[nH]4)C3)CC2)c1 (stereo not drawn),inactive
16,Cc1cccn2c(=O)c3cc(C(=O)NCC4CCCO4)c(=N)n(CC4CCCO4)c3nc12 (stereo not drawn),inactive
17,O=C(O)c1cccc(Nc2nc(-c3cc4ccccc4oc3=O)cs2)c1,inactive
18,Cc1noc(C)c1-c1ccc(C(=O)NCCc2ccccc2)c2occc12,inactive
19,O=c1[nH]c(Nc2ccccc2Cl)cc2ccccc12,inactive

# From PubChem BioAssay AID1053126 (Broad Institute, 2014)
